{"source": "PubChem BioAssay AID623868", "about": "(Vanderbilt High Throughput Screening Facility, 2012)", "note": "Among all 2,100 compounds or so, about 760 (36%) were called active. The list is a sample of the results. Values without a mark were called inactive.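 Rule for the calls: active = thallium-flux fluorescence traces judged by eye to show enhanced or reduced glutamate response, manual score 1 or -1, so both directions (some results past the limit were not filed as active); inactive = the rest, including fluorescent or raised-baseline compounds.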", "data": [{"experiment": "thallium influx changes without GIRK channels – cell-based, HEK-293 rmGlu8, no GIRK, thallium flux, counter-screen for GIRK activator project, confirmation (AID 623868);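 note: extra codes mark interference with 3 for fluorescent and 4 for baseline rise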", "details": "thallium flux fluorescence, at 10 µM, actives lie on both sides, codes: 1 enhancer, -1 blocker, 0 none, thallium stimulus containing EC20 glutamate", "values": [{"smiles": "CCn1c(=O)cc(OCC(=O)Nc2cccc(C)n2)c2ccccc21", "manual score": 0}, {"smiles": "CCN(CC)c1cnn(C/C(=N\\OC)c2ccc(Cl)cc2)c(=O)c1Br", "manual score": "-1 (active)"}, {"smiles": "O=C(NC(Nc1nc2ccc([N+](=O)[O-])cc2s1)(C(F)(F)F)C(F)(F)F)c1ccccc1", "manual score": "1 (active)"}, {"smiles": "O=C(Nc1nnc(-c2ccc3c(c2)CCCC3)o1)c1ccccc1", "manual score": "1 (active)"}, {"smiles": "CC(C)n1c(=S)[nH]c2ccccc2c1=O", "manual score": "1 (active)"}, {"smiles": "CCCc1nnc2n1N=C(c1ccc(OC)c(OC)c1)CS2", "manual score": -0.5}, {"smiles": "O=C(CSc1ccc2ccccc2c1Br)Nc1cccc(S(=O)(=O)NC2=NCCCCC2)c1", "manual score": "1 (active)"}, {"smiles": "CCN(CC)c1ccc(NC(=O)c2nc3nc(C)cc(C(F)F)n3n2)cc1", "manual score": 0}, {"smiles": "CCCOc1nc2c(c(=O)n(C)c(=O)n2C)n1Cc1cccc2ccccc12", "manual score": 0}, {"smiles": "FC(F)(F)c1cccc(NC(=S)NCc2ccccc2)c1", "manual score": 0}, {"smiles": "CCc1cccc(CC)c1-n1c(SCC(=O)N2CCc3ccccc3C2)nnc1-c1cccnc1", "manual score": 0}, {"smiles": "Fc1cccc2sc(Nc3nc4cc5c(cc4s3)OCO5)nc12", "manual score": 0}, {"smiles": "S=C1Nc2ccccc2Sc2ccc(Cl)cc21", "manual score": 0}, {"smiles": "O=C(CN1C(=O)/C(=C/c2ccccc2F)Oc2ccccc21)N1CCN(c2ccccn2)CC1", "manual score": 0}, {"smiles": "CCCCn1c(SC(C)C(N)=O)nc2cc(C(=O)OC)ccc2c1=O", "note": "(stereo unspecified)", "manual score": "1 (active)"}, {"smiles": "COc1ccc2occ(C(=O)c3ccc(N=C(C)N(C)C)cc3)c2c1", "manual score": 0}, {"smiles": "Cc1cccc(C(=O)NNC(=O)C(=O)NC(C)(C)C)c1", "manual score": "1 (active)"}, {"smiles": "Oc1c(Cl)cc(Cl)c2c1NCCC2", "manual score": 0}, {"smiles": "Cc1ccc(-c2cc(-c3ccccc3)[nH]c(=S)c2C#N)cc1", "manual score": "1 (active)"}, {"smiles": "COc1ccc(C(=O)NC(=S)N(Cc2ccccc2)Cc2ccccc2)cc1", "manual score": "1 (active)"}, {"smiles": "CC(NC(=O)C1CC=CCC1C(=O)O)C1CC2CCC1C2", "note": "(stereo unspecified)", "manual score": 0}, {"smiles": "CCOC(=O)N1CCN(C(=O)CSc2ncnc3ccccc23)CC1", "manual score": 0}, {"smiles": "CN1/C(=C\\C=C2/C(=O)Oc3ccccc3C2=O)C(C)(C)c2ccccc21", "manual score": 3}, {"smiles": "COc1cc2c(C(=O)N3CCN(C4CCCCC4)CC3)cn(CC(C)C)c(=O)c2cc1OC", "manual score": 0}, {"smiles": "CCCCn1c(SCC(N)=O)nc2c(sc3ccccc32)c1=O", "manual score": "1 (active)"}, {"smiles": "COc1cc(CNc2ccc(N3CCCC3)cc2)ccc1OCc1ccccc1", "manual score": 0}, {"smiles": "CCCC(=O)n1nc(-c2ccccc2)nc1N", "manual score": 0}, {"smiles": "O=c1c2cc(F)ccc2[nH]c(=S)n1CCCN1CCOCC1", "manual score": 0}, {"smiles": "Cc1cc(C)c(NC(=O)c2ccc(S(=O)(=O)N(C)C)cc2)c(C)n1", "manual score": 0}, {"smiles": "COc1cc(OC)cc(C(=O)Nc2nc(-c3ccccc3)c(-c3ccccc3)o2)c1", "manual score": "1 (active)"}, {"smiles": "COc1ccc(CN2CCNC(=O)C2CC(=O)O)cc1OC", "note": "(stereo unspecified)", "manual score": 0}, {"smiles": "Cc1ccc(C(=O)NNC(=S)NC(=O)COc2ccccc2)cc1", "manual score": "1 (active)"}, {"smiles": "COc1ccc(C(=O)NC(=S)NNC(=O)CCc2ccccc2)cc1", "manual score": "1 (active)"}, {"smiles": "CC(C)n1c(O)c(N=Nc2ccccn2)c2ccccc21", "manual score": 0}, {"smiles": "Cc1ccc(C(=O)NNC(=S)NC(=O)c2ccc(Cl)cc2)cc1", "manual score": "1 (active)"}, {"smiles": "CCc1ccc(C2=NN(c3ccc(S(N)(=O)=O)cc3)C(c3ccc(F)cc3)C2)cc1", "note": "(stereo unspecified)", "manual score": 0}, {"smiles": "COc1ccc2cc(C(=O)Nc3ccccc3)sc(=O)c2c1OC", "manual score": 0}, {"smiles": "O=C(Nc1nc2ccc(Cl)cc2s1)c1ccc(Br)o1", "manual score": 0.5}, {"smiles": "Cc1nn2c(NCCCN(C)C)c3c(nc2c1-c1ccccc1)CCC3", "manual score": 0}, {"smiles": "CC1(C)CC(=O)C2=C(C1)NC(SCC(=O)Nc1ccccc1)=C(C#N)C2c1ccco1", "note": "(stereo unspecified)", "manual score": 0.5}, {"smiles": "CCOC(=O)C1=C(CC)Nc2ccccc2N=C1NC(=O)Nc1ccc(Cl)c(Cl)c1", "manual score": 0}, {"smiles": "CC(=O)Nc1cccc2c1C(=O)N(c1cccc(C)c1)C2=O", "manual score": 0}, {"smiles": "CCCCn1c(N)c(C(=S)NC(=O)CC(C)(C)C)c(=O)n(C)c1=O", "manual score": "1 (active)"}, {"smiles": "CC(=O)c1c(C(C)=O)c(C)n(-c2nc(-c3cccs3)c(C)s2)c1C", "manual score": 0}, {"smiles": "CN(Cc1ccccc1)C(=S)NC(=O)c1ccc(-c2ccccc2)cc1", "manual score": "1 (active)"}, {"smiles": "Cc1cccc(N2C(=O)CS/C2=N\\NC(=O)c2ccc(Cl)cc2)c1C", "manual score": "1 (active)"}, {"smiles": "COc1ccc2cc(C(=O)NCC(=O)O)sc(=O)c2c1OC", "manual score": 0}, {"smiles": "CCN(CC)c1nc(C)nc2c1cnn2CCc1ccccc1", "manual score": 0}, {"smiles": "CCN(CC)S(=O)(=O)c1cccc(S(=O)(=O)c2cccc(S(=O)(=O)N(CC)CC)c2)c1", "manual score": 0}, {"smiles": "CC(C)Sc1nc2c(c(=O)[nH]1)C(c1cccs1)C1=C(CC(C)(C)CC1=O)N2", "note": "(stereo unspecified)", "manual score": "-1 (active)"}, {"smiles": "O=C(CSc1c[nH]c2ccccc12)NCc1ccc2c(c1)OCO2", "manual score": 0}, {"smiles": "COc1ccc(-c2nnc3sc(C4CCCCC4)nn23)cc1OC", "manual score": -0.5}, {"smiles": "COc1cc(NC(=O)CSc2nccc(C)n2)c(C)cc1[N+](=O)[O-]", "manual score": 0}, {"smiles": "CCNC(=O)NC(=O)COC(=O)CCCSc1nc2ccccc2[nH]1", "manual score": 0}, {"smiles": "CC1CCCCN1CC(=O)Nc1ccc(Oc2ccccc2)cc1", "note": "(stereo unspecified)", "manual score": 0}, {"smiles": "COc1ccc(Nc2nc(-c3cccc([N+](=O)[O-])c3)nc3ccccc23)cc1", "manual score": 0}, {"smiles": "CC1(C)CC(=O)C2=C(C1)OC(/N=C/N1CCOCC1)=C(C#N)C2c1ccccc1", "note": "(stereo unspecified)", "manual score": "-1 (active)"}, {"smiles": "COc1ccc(C(=O)NC(=S)NC(C)C)cc1Br", "manual score": 0.5}, {"smiles": "CCc1nc(SCC(=O)N2CC(=O)Nc3ccccc32)c2c(C)c(C)sc2n1", "manual score": "1 (active)"}, {"smiles": "CN1CCN(C(=O)c2sc(=S)n(-c3ccccc3)c2N)CC1", "manual score": 0}, {"smiles": "Cc1cc(C)c(NC(=O)/C(=C/c2ccco2)c2ccccc2)c(C)c1", "manual score": 0}, {"smiles": "O=C(c1cc2nc(-c3ccccc3)cc(-c3ccccc3)n2n1)N1CCN(C(=O)c2ccco2)CC1", "manual score": -0.5}, {"smiles": "CC1CCCC(n2c(=S)[nH]c3ccccc3c2=O)C1C", "note": "(stereo unspecified)", "manual score": 3}, {"smiles": "CC(C)CCn1c(SCC#N)nc2c(sc3ccccc32)c1=O", "manual score": 0}, {"smiles": "CSCSC1=C(C#N)C(c2ccc(Cl)cc2)C(C(C)=O)=C(C)N1", "note": "(stereo unspecified)", "manual score": 0}, {"smiles": "CCn1c(NC(=S)Nc2ccccc2)nc2ccccc21", "manual score": "1 (active)"}, {"smiles": "CC(C)CCNC(=O)C(C)N(C(=O)Cn1nnc(-c2ccc(F)cc2)n1)C1CCCC1", "note": "(stereo unspecified)", "manual score": 0}, {"smiles": "CCCCn1c(NC(=S)Nc2ccccc2)nc2ccccc21", "manual score": "1 (active)"}, {"smiles": "Cc1ccccc1N=Nc1ccc(O)c2ncccc12", "manual score": "1 (active)"}, {"smiles": "COc1cccc(N(CC(=O)NCc2cccnc2)S(C)(=O)=O)c1", "manual score": 0}, {"smiles": "O=C(NNC(=S)Nc1ccccc1)c1cccc(Br)c1", "manual score": "1 (active)"}]}]}
